Hits are enriched below; roughly 11% of the tested compounds scored in any of these assays.
NPR1 antag = Natriuretic polypeptide receptor (hNpr1) antagonism - Primary qHTS; Atrial natriuretic peptide receptor 1 (Homo sapiens), P16066; HEK293 hNpr1 GloSensor cGMP, ANP-stimulated luminescence; Potency, µM (highest dose often 46.3 µM), for the others: at the highest dose activity change, negative = inhibition, usual class: inhibitors; hit rate 1.6% among 76,000; AID 1347048, 2019; calls by dose curve; further: nearly all actives have a fitted effect of over 60% in size
Target sequence (P16066 whole entry, looked up): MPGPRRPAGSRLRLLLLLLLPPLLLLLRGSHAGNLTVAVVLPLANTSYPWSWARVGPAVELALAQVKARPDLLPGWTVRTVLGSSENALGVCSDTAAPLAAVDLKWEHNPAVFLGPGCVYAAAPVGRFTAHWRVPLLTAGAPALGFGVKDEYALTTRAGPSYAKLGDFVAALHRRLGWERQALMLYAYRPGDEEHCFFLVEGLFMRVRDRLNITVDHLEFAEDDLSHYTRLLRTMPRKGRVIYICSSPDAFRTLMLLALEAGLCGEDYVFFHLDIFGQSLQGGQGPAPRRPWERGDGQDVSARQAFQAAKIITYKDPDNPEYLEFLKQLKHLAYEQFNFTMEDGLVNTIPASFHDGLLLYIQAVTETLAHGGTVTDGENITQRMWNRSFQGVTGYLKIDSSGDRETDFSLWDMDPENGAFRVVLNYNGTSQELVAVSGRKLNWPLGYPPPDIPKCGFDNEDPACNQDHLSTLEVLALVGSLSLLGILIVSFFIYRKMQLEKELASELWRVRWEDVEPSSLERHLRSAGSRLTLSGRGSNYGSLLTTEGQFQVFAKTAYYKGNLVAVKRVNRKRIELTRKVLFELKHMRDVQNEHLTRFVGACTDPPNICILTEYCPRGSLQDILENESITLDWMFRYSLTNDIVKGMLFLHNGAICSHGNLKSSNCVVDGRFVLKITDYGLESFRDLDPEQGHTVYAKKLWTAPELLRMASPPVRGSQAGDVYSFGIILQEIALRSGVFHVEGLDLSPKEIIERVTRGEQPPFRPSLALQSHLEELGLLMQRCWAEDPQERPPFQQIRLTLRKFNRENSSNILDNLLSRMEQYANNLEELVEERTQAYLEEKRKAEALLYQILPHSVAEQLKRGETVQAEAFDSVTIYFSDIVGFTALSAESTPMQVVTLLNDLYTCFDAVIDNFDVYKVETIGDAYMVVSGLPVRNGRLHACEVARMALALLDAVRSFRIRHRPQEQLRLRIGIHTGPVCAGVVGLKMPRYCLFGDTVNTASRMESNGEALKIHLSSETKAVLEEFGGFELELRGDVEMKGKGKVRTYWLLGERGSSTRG
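Compound pre-incubated 30 min at room temperature on GloSensor-loaded HEK293 cells stably carrying hNpr1 and the pGS-40F cGMP biosensor. Stimulation uses hNppA at 0.1 nM final; luminescence is taken at baseline and 20 min post-agonist.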
FLuc inh = Firefly luciferase inhibition profiling of diverse chemical library using quantitative high-throughput screening | Luciferin 4-monooxygenase (Photinus pyralis), P08659 | purified P. pyralis luciferase, luminescence, biochemical | Potency, µM (series often up to 115 µM), actives largely listed as inhibitors | hit rate 2.5% among 76,000; further: nearly all actives have a fitted effect of over 65% in size
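Biochemical qHTS: compound (6-point titration) added to 10uM D-luciferin plus 10uM ATP in Tris acetate pH 7.5 buffer with Mg, Tween-20 and BSA, then purified enzyme at 10nM; light output imaged.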
HEK cytotox = Cytotoxic Profiling in HEK 293 Cell Line of Diverse Libraries Using Quantitative High-Throughput Screening; HEK 293 viability, ATP luminescence (CellTiter-Glo), 48-72 h; Potency, µM (top dose mostly 115 µM), without a hit: at the top dose activity change, negative = cytotoxicity, hits mostly inhibitors; hit rate 6.6% among 94,000; further: nearly all actives have a fitted effect of over 60% in size
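CellTiter-Glo luminescence (cellular ATP) was read after 48 or 72 hr of compound exposure at 37 degree Celsius. Cells were HEK 293 plated at 250 cells/well.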
3T3 cytotox = Cytotoxic Profiling in NIH 3T3 Cell Line of Diverse Libraries Using Quantitative High-Throughput Screening. NIH 3T3 viability, CellTiter-Glo ATP luminescence, 48-72 h. Potency, µM (titrated, usually from 96.7 µM), inactives show at the top dose activity change, negative = cytotoxicity, usual class: inhibitors. hit rate 4.3% among 94,000. AID 1345082, 2018; further: nearly all actives have a fitted effect of over 55% in size
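Luminescent ATP readout (CellTiter-Glo, 10 min RT) after 48 or 72 hr compound exposure of NIH 3T3 cells seeded at 400 cells/well in 1536-well format; quantitative HTS.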
* marks the source's active call; other numbers are inactive results; i = inactive; ? = inconclusive; . = not tested or not shown; ! = a repeat was not active; [ ] = another dose, or the depositor's remark. Unless noted, the call rests on the fitted dose curve; in most records, active means well fitted curve in the direction sought with a large enough effect; inconclusive means small, poorly fitted or top-dose-only effect, or another doubt; inactive means no such curve, though single readings can be large; an effect the other way counts as inactive or inconclusive. On the % scale 0 is the no-effect control and ±100 the full control effect; potency means the concentration at half of the fitted maximal effect.

SMILES	NPR1 antag	FLuc inh	HEK cytotox	3T3 cytotox
Cc1ccc(-c2nccn3cc(C(=O)O)nc23)cc1	0%	i	3%	?
CN1C(=O)CCC2(CNC(=O)c3cccc4nccnc34)CCCC=C12 (stereo not drawn)	3%	i	79µM*	?
COC1CCN(c2cc(-c3ccccn3)nc3c(C)noc23)CC1	-1%[70.6 µM]	i	63µM*	?
CCCNC(=O)c1c(C)oc2ccn(Cc3ccc(F)cc3)c(=O)c12	-15%	i	35µM*	?
COC(=O)[C@H]1CN(C(=O)NC(C)C)CCN1C(=O)CSC	1%[70.6 µM]	i	-2%[172 µM]	0%[138 µM]
O=C(Nc1ccncn1)[C@@H]1C[C@@H](c2cccc(C(F)(F)F)c2)N(CC2CCOCC2)C1	-7%[70.6 µM]	i	79µM*	?
CC1(C)[C@H](Cc2cc(CC3CCCCC3)on2)C[C@@H]1NS(C)(=O)=O	1%[70.6 µM]	i	71µM*	?
O=C1Nc2ccccc2CN(C/C=C/c2ccccc2)C12CCNC2 (stereo not drawn)	.	.	?	25µM*
Cc1ccc(-c2cccc(CN3CCCC3C(=O)NC(C)C)c2)cc1Cl (stereo not drawn)	.	.	22µM*	22µM*
O=C1NCCN2CC3(CCN(C(=O)c4cnccn4)CC3)CC12 (stereo not drawn)	-2%	i	-23%	-6%
Cc1cc2cc(-c3c(C)noc3C)nc(N3CCCC3)c2o1	4%[70.6 µM]	i	?	?
COc1ccc(-c2noc(-c3cccn3CC(=O)N3CCC(C)CC3)n2)cc1F	-18%	11µM*	-20%	?
COc1ccc(NC(=O)COc2cccc(-c3nnc4n3CCCC4)c2)cc1OC	1%	i	-2%	-18%
O=C(c1cccs1)N1CCC(n2cc(-c3nc(-c4ccccc4)no3)nn2)CC1	?	i	35µM*	?
Cc1ccc(CN2CCC3(CC2)CC(c2cccnc2)=NO3)cc1	-17%[70.6 µM]	i	79µM*!	?
CN(C)CC(=O)N1CCC2(C1)CN(C)c1ccc(C(=O)NCc3cccs3)cc12 (stereo not drawn)	5%[70.6 µM]	i	-8%[172 µM]	?
COc1cc(NC(=O)Cn2c(-c3ccc(Cl)cc3)nc(C)c(CCO)c2=O)cc(OC)c1	0%	i	?	-1%
COc1ccc(-c2ccnc3nc(-c4cccs4)nn23)cc1OC	-2%	i	?	7.1µM*
Cn1c(CN2CC[C@H](c3nc4ccccc4[nH]3)C2)nc2ccccc21	-15%[70.6 µM]	i	45µM*	?
O=C(Nc1cccc(Cl)c1)c1ccc2oc(-c3ccccn3)nc2c1	.	.	?	-24%
O=C(c1ccccn1)N1CCN(c2ccc3nnc(C4CC4)n3n2)CC1	.	.	-15%[172 µM]	-33%[138 µM]
Cc1nn(-c2ccccc2)c2c1C(C1CC1)N(C1CCN(C(=O)c3cccc(Cl)c3)CC1)C2=O (stereo not drawn)	.	.	?	-27%
O=C1CCCCCN1C1CCN(Cc2ccccc2C(F)(F)F)CC1	-7%[70.6 µM]	i	79µM*	?
O=C(c1ccc(-c2cccs2)cc1)N1CCC(N[S+](=O)([O-])c2cccs2)CC1	.	.	45µM*	?
C=CCn1cc2c3c(cccc31)[C@H](CC(C)C)N[C@H](C(=O)NCc1ccccc1OC)C2	-5%[70.6 µM]	i	40µM*	25µM*
SMILES	NPR1 antag	FLuc inh	HEK cytotox	3T3 cytotox
COc1cccc(NC(=O)c2cc(-c3ccccc3C(F)(F)F)nc3c2cnn3C)c1	.	.	22µM*	?
CC(=O)N1Cc2ccccc2CC2(CCCN2Cc2ccccc2)C1 (stereo not drawn)	.	.	-23%	-18%
CN(CC(=O)NCCc1noc(-c2cccnc2)n1)S(=O)(=O)c1cccs1	0%	i	3%	-3%
CC(C)(CC(=O)O)CC(=O)N1CCN2C(=O)c3cc(-c4ccc(Cl)cc4)ccc3NC(=O)[C@@H]2C1	1%	i	-5%	2%
COc1cccc(-c2ccc(C(=O)N3CCC(N[S+](=O)([O-])c4c(C)noc4C)CC3)cc2)c1	.	.	22µM*	?
Cc1nn(-c2ccccc2)c2c1C(C(C)C)N(C1CCN(C(=O)c3ccc(F)cc3)CC1)C2=O (stereo not drawn)	.	.	35µM*	?
COc1cccc(CN2C[C@@H](CO)[C@H](NC(=O)c3ccccc3)C2)c1	-10%	i	35µM*	?
CC[C@H]1CN(C(=O)c2ccc(F)cc2)CC[C@H]1CC(=O)Nc1nccs1	-14%[70.6 µM]	i	?	?
Cc1ccc(-c2ccccc2CN2CCC(C(=O)NCCc3ccccc3)CC2)cc1Cl	.	.	40µM*!	25µM*
Cc1ccccc1C(=O)N1CCN(c2cc(-c3cccs3)[nH]n2)CC1	-4%	i	?	?
COc1ccc(-c2ccnc3nc(-c4ccccc4OC)nn23)cc1OC	0%	i	?	?
CN(C)c1cccc(C(=O)N2CCNc3cnc(Nc4ccc(N5CCOCC5)cc4)nc3C2)c1	-26%	i	?	-26%
COc1ccc(C2Cn3cnc(C(=O)N4CCC(C(=O)Nc5ccc(F)c(C)c5)CC4)c3CO2)cc1 (stereo not drawn)	-9%	i	4%	i
CN1C(=O)CS(=O)(=O)C12CCN(C(=O)c1cccc(F)c1)CC2	-7%	i	-23%	-12%
O=C(Nc1cccc(C(F)(F)F)c1)c1nc2c(o1)CCN(Cc1cccs1)CC2	?	8.9µM*	?	?
O=C(CN1C(=O)C(c2ccccc2)=NC12CCCC2)Nc1ccc(C(F)(F)F)cc1	?	i	45µM*	?
Fc1ccc2nc([C@H]3CCN(Cc4ccc(F)c(F)c4)C3)[nH]c2c1	?	?	56µM*	?
COc1cccc(-c2noc3c2CN(C(=O)c2ccc(C)cc2OC)CC3)c1	?	i	?	?
Cc1ccccc1Cn1cc(-c2ccncc2)cc1C(=O)Nc1ccc2c(c1)OCO2	-16%	?	35µM*	?
Cn1ncc(N2CCC(NC(=O)c3ccc4c(c3)OCO4)CC2)cc1=O	-4%	i	-11%	-1%
CCC1CN(c2ccc(-c3nc(-c4ccc(OC)cc4)no3)cn2)CCN1C (stereo not drawn)	-4%	?	?	79µM*

Source: PubChem BioAssay (National Center for Advancing Translational Sciences (NCATS))
